MITF primary: blocks human microphthalmia-associated transcription factor | AID 1259374 | inhibition, % at 2.6 µM | 650,000 compounds, 0.91% hits | O75030 | AlphaScreen MITF homodimerization, bead proximity signal; in the data active means inhibition above about 50%;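 further: 0% = vehicle wells with protein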
FBW7 act: human FBW7 E3 ligase activation, primary screen; 650,000 compounds, 0.13% hits; AlphaScreen FBW7–phospho-cyclin E peptide binding, activator screen; AID 1259310; normalized activity (activation), % at 26.1 µM; in the data active means normalized activity above about 1.9%;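 further: purified mutant Fbw7 with reduced substrate affinity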
Target sequence (Q969H0 whole entry, looked up): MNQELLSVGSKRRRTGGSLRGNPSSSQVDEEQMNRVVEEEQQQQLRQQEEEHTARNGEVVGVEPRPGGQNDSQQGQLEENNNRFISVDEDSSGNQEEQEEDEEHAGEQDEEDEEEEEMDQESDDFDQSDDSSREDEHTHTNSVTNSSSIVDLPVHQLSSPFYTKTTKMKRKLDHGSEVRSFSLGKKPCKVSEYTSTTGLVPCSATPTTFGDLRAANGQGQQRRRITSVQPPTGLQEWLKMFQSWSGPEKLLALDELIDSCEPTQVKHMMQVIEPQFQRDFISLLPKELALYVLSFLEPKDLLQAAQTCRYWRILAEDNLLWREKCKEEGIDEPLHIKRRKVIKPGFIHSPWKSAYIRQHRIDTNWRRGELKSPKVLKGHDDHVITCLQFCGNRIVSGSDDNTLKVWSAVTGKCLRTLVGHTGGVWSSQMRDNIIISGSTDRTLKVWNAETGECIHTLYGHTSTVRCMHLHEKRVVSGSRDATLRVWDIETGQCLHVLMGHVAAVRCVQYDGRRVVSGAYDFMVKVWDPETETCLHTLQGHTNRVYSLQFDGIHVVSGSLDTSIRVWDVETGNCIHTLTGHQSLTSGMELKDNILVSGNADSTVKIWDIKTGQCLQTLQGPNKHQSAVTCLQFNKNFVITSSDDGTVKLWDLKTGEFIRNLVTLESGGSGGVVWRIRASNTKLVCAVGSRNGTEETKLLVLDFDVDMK
TEAD-YAP inh: TEAD-YAP interaction inhibition; HEK-TIYL cells, TEAD-Gal4/YAP UAS-luciferase luminescence; inhibition, % at 9.12 µM; 640,000 compounds, 1.4% hits; AID 1259422; in the data active means inhibition above about 32%;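 further: 0% = median of test compound wells and 100% = reference inhibitor wells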
GPR151 ag: activators of human GPR151; Q8TDV0; PathHunter beta-arrestin GPR151 cells, luminescence; activation, % at 11.2 µM; 650,000 compounds, 1% hits; in the data active means activation above about 4.9%;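 further: 0% = median of compound wells and 100% = cells with positive control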
GPR151 conf act: confirmation of human GPR151 activators | shares compounds with GPR151 ag | GPR151 PathHunter beta-arrestin cells, luminescence, 90 min; % of EA-reagent control over plate median | activation, % at 11.2 µM | 6,700 tested, under 10 active;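 active means mean percent activation across replicates above the confirmation screen cutoff of 4.91%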
GPR119 ag: counter-screen for GPR151 activators: effect on human GPR119; shares compounds with GPR151 ag; GPR119 PathHunter beta-arrestin cells, luminescence, 90 min; 0 = compound-well median, 100 = enzyme-acceptor control; activation, % at 11.2 µM; 6,700 compounds, 0.3% hits; AID 1508611;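 active means mean percent activation in the counterscreen above 29.09%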;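 further: counterscreen on off-target GPR119 to flag nonselective hits from the GPR151 activator screen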
The depositor's hits bear a star; · = no result given. Compounds with a hit are over-represented: about 3.4% of the library has one in this group of screens.

SMILES	MITF primary	FBW7 act	TEAD-YAP inh	GPR151 ag	GPR151 conf act	GPR119 ag
O=C(c1n[nH]c2c1CCC2)N1CCn2c(CO)nnc2C1	8	1	3	-1	·	·
COc1cc(OC)c(NC(=O)CSc2nc3[nH]ncc3c(=O)n2-c2ccccc2OC)cc1Cl	7	0	13	0	·	·
CCOC(=O)c1c(C)nc2c(c1C)/C(=N/O)CC(C)(C)C2	4	0	-1	5.0*	-1	-11
O=C(c1ccc(C#CC2(O)CCCCC2)cc1)N1CCN(c2ccccc2)CC1	9	0	1	2	·	·
Cc1cccn2c(=O)c3cc(C(=O)N4CCc5ccccc54)sc3nc12	10	0	4	5.0*	0	6
COc1ccccc1N1CCN(Cc2ccco2)CC1	32	0	-5	-1	·	·
CCOC(=O)C1CCN(c2c(N3CCN(c4cccc(Cl)c4)CC3)c(=O)c2=O)CC1	3	0	-5	5.2*	-1	-16
O=C(Nc1ccc2oc(-c3ccc(Br)cc3)nc2c1)c1cc([N+](=O)[O-])ccc1Cl	16	1	-8	6.6*	0	3
CCOc1ccc(NS(=O)(=O)c2ccc3c(c2)n(C)c(=O)n3C)cc1	-7	0	0	15*	-1	-11
CC(=O)Nc1ccccc1OS(=O)(=O)c1cc(Br)ccc1Br	8	0	4	-1	·	·
O=C(CCc1nnc(-c2ccccc2)o1)NCc1nc2ccccc2s1	-1	0	-4	-1	·	·
CN(CC(=O)NC1CCCC1)c1nnc(N2CCCC2=O)s1	3	1	-1	6.1*	0	3
O=C(NCC1Cc2cccc(-c3ccncc3)c2O1)c1cccc(Cn2cccn2)c1 (centres undefined)	-3	0	2	9.0*	0	8
CC(C)CC(=O)N1CCC(c2nc3c(nnn3Cc3ccc(F)cc3)c(=O)[nH]2)CC1	-1	0	2	1	·	·
CCN(c1ccccc1)S(=O)(=O)c1ccc(-n2cccn2)cc1	-1	0	2	9.0*	0	1
COCCn1c2c(c(=O)[nH]c1=O)C(c1ccccc1)C1=C(N2)c2ccccc2C1=O (centres undefined)	7	0	10	1	·	·
O=C(CCC(=O)Nc1ccc(Br)cc1)N/N=C/c1ccc(F)cc1	11	0	10	6.4*	0	-3
CCOc1cc(C=O)cc([N+](=O)[O-])c1OCc1ccccc1	7	0	1	-1	·	·
Cc1cc(C(=O)Nc2ccc(F)cc2F)no1	8	1	-27	6.5*	0	-3
O=C(NC(NC(=O)c1ccccc1)c1ccc(O)c([N+](=O)[O-])c1)c1ccccc1	3	0	4	0	·	·
NC(=O)c1ccccc1NC(=O)Cc1cccs1	2	0	3	0	·	·
COCC(C)n1ccc(-c2sc(NCc3cn(C)nc3C)nc2C)n1 (centres undefined)	0	0	-4	-1	·	·
C/C(=N\NC(=O)c1cc(-c2ccco2)[nH]n1)c1ccc(O)cc1	9	0	6	7.4*	0	11
O=C(Nc1ccc2c(c1)C(=O)OC2)c1ccco1	4	0	0	1	·	·
O=c1c(-c2ccc(Br)cc2)coc2cc(O)cc(O)c12	13	1	-19	0	·	·
SMILES	MITF primary	FBW7 act	TEAD-YAP inh	GPR151 ag	GPR151 conf act	GPR119 ag
Cc1ccc(-n2ncc3c(SCC(=O)Nc4ccc(C(N)=O)cc4)ncnc32)c(C)c1	3	0	8	5.3*	1	0
O=C(Nc1ccc(Cl)cc1)/C(=C/c1cccc([N+](=O)[O-])c1)NC(=O)C1CCCCC1	-1	0	6	6.2*	-1	-2
CSCCC(C)N1CCC(Oc2ccc(C(=O)NCc3ccncc3)cc2)CC1 (centres undefined)	6	0	6	5.0*	-1	7
CSc1sccc1/C=N/NC(=O)c1cccc(Cl)c1	5	0	-23	1	·	·
Cc1nc2c(nnn2Cc2ccccc2)c(=O)n1Cc1ccccc1	-4	0	10	10*	0	5
Cc1ccc2onc(CNC(=O)N3CCCCC3)c2c1	7	0	-10	7.0*	0	4
CCOc1ccc(-c2[nH]nc3c2C(c2ccccc2F)C(C#N)=C(N)O3)c(OCC)c1 (centres undefined)	10	0	1	7.1*	-1	6
COC(=O)CN1C(=O)S/C(=C\c2cc(Br)c(OC)c(OC)c2)C1=O	9	0	-1	14*	1	3
O=C(CSc1nccc(=O)[nH]1)Nc1nccs1	7	0	-1	6.5*	0	11
CC1=CN2C(=O)C(Cc3ccc(Cl)cc3)(NC(=O)c3ccccc3)N=C2C=C1 (centres undefined)	18	0	-4	1	·	·
O=C(Nc1ccccc1)c1cc(S(=O)(=O)Nc2ccc(I)cc2)ccc1Br	-2	0	0	0	·	·
CC(=O)Nc1ccc(Nc2nc(-c3c(C)noc3C)nc3c2ncn3-c2ccsc2)cc1	10	0	-3	-2	·	·
Nc1ccc(C(=O)Oc2ccccc2)cc1	2	0	1	-1	·	·
COc1ccc(CNCc2ccc3ccccc3c2)cc1OC	34	0	4	5.1*	1	1
COc1cc(CN2CCNC(=O)C2CC(=O)N(C)Cc2ccno2)cc(OC)c1 (centres undefined)	-1	0	9	6.1*	0	-2
CCC(C)(C)NC(=O)C(c1cccnc1)N(C(=O)c1csnn1)c1cccc(C)c1 (centres undefined)	-14	0	0	0	·	·
CC(C)(C)C(=O)OCN1c2nonc2N(COC(=O)C(C)(C)C)c2nonc21	-9	0	-1	7.9*	0	0
Clc1cc(Cl)c2nc(-c3ccccc3)c(-c3ccccc3)nc2c1	6	0	7	2	·	·
NS(=O)(=O)c1ccc(N/N=C/c2c(O)ccc3ccccc23)c([N+](=O)[O-])c1	4	0	-7	-1	·	·
Cc1ccccc1OC1=NS(=O)(=O)c2cc([N+](=O)[O-])ccc21	11	0	9	8.6*	0	-8
COc1ccc(CCNc2nc(Nc3ccc(-n4ccnc4)cc3)ncc2C)cc1	7	1	18	4.9*	0	-8
O=C(CN1CCOCC1)Nc1ccc(Br)cc1[N+](=O)[O-]	-7	0	-2	-1	·	·
CC1CCN(C(=O)Nc2ccc(F)cc2)CC1	-5	0	-19	7.2*	0	-4
O=[N+]([O-])c1cccc(C=Nc2ccc(F)cc2)c1O	0	0	0	1	·	·
O=C(NCCn1cc(SCc2ccc(Br)cc2)c2ccccc21)c1ccc(F)cc1	1	0	3	5.0*	0	-5

Bioassay records (PubChem)
